# Calls of active or inactive are those of the source. Unless noted, the rule behind the calls is not given here.
# Key:
# [1] = system: XIP peptide (Xip251-270) binding; assay: XIP fragment 251-270 binding compounds – biochemical, small-molecule microarray, fluorescence 635/667 nm, 0.1 µg/mL protein, primary screen (AID 1182); conditions: fluorescent protein binding, 635 nm, higher = more signal, called active from +8 up or from −8 down
# XIP peptide (Xip251-270) = assay: compounds binding XIP fragment 251-270 – biochemical, small-molecule microarray, fluorescence 635/667 nm, 0.5 µg/mL protein, primary screen (AID 1183); conditions: fluorescence 635 nm, higher = more signal
# [2] = blood-stage malaria parasite viability loss – strain 3D7, DAPI fluorescence, 100 nL, primary screen (AID 1184);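 note: parasites grown inside human red blood cells in medium with human serum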; conditions: P. falciparum 3D7 growth, 3 d, higher = more signal
# [3] = target: Homeobox protein Hox-A13 (Mus musculus) (UniProt Q62424); assay: disruptors of Hoxa13 oligonucleotide interaction – biochemical, fluorescence polarization, labeled oligonucleotide, primary screen (AID 1185); conditions: Hoxa13:DNA binding, 15 min, higher = more signal, called active from +8 up or from −8 down
# Sequence of Homeobox protein Hox-A13 (Mus musculus) (Q62424 whole entry, looked up): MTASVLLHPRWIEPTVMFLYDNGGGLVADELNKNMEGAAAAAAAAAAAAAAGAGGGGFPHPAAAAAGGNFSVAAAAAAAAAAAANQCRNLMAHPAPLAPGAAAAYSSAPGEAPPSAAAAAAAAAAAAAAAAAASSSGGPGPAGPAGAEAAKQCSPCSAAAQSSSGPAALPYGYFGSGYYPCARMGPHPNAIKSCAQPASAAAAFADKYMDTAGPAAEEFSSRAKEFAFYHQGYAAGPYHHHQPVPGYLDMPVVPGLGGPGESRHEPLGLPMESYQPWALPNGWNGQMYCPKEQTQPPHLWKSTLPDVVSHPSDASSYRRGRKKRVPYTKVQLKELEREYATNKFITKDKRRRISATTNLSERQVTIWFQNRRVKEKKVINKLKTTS
# [4] = blockers of DNA damage checkpoint Chk1 activation – imaging, HeLa, hydroxyurea, phospho-Chk1 antibody, percent positive cells, primary screen (AID 1186); conditions: hydroxyurea-induced phospho-Chk1 immunofluorescence imaging, higher = more signal
# [5] = blockers of DNA damage checkpoint Chk1 activation – imaging, HeLa, hydroxyurea, phospho-Chk1 nuclear intensity, primary screen (AID 1187); conditions: hydroxyurea-induced phospho-Chk1 immunofluorescence imaging, higher = more signal
SMILES,composite z-score [1],composite z-score (XIP peptide (Xip251-270)),z-score [2],z-score [3],z-score [4],z-score [5]
COC(=O)[C@@]1(Cc2ccc(F)cc2)[C@H]2c3cc(C(=O)N4CCCC4)n(CCc4ccc(OC)c(Br)c4)c3C[C@H]2CN1C(=O)c1ccccc1,-0.0505 (inactive),0.557,-1.58,-2.27 (inactive),-1.03 (inactive),-0.872 (inactive)
O=C1O[C@@H](c2ccccc2)[C@@H](c2ccccc2)N2[C@@H](c3ccc(O)cc3)[C@]3(C(=O)Nc4ccc(C#CCCO)cc43)[C@@H](C(=O)N3CCCCCCC3)[C@H]12,0.868 (inactive),0.876,-1.1,1.7 (inactive),-0.149 (inactive),-0.56 (inactive)
C=C[C@H](C)[C@H](O)c1ccc(OCCO)cc1,-0.199 (inactive),-0.143,-0.996,-0.499 (inactive),-0.82 (inactive),-0.216 (inactive)
COCCCNC(=O)[C@@]1(Sc2ccc(C)cc2)CC(=O)N(Cc2ccccc2)[C@@H]1c1ccc(CO)cc1,-0.496 (inactive),0.841,-0.471,-2.81 (inactive),-0.24 (inactive),-0.283 (inactive)
COCCOC(=O)N1C(=O)[C@@]2(c3cc(C#CC4=CCCCC4)ccc31)[C@H](c1ccc(OCCO)cc1)N1[C@H](c3ccccc3)[C@H](c3ccccc3)OC(=O)[C@H]1[C@@H]2C(=O)Nc1nc2ccccc2s1,-0.166 (inactive),0.622,-1.29,3.94 (inactive),-0.446 (inactive),-1.1 (inactive)
O=c1cccc(-c2ccc3ccccc3c2)o1,-0.644 (inactive),-0.688,1,-1 (inactive),-0.319 (inactive),-0.587 (inactive)
[N-]=[N+]=NCc1ccccc1C[C@]1(C(=O)N2CCOCC2)N=C(c2ccc(OCCCO)cc2)O[C@H]1c1ccccc1,0.855 (inactive),0.21,-2.38,-6.01 (inactive),-0.638 (inactive),-0.71 (inactive)
CC(C)(C)OC(=O)CC[C@]1(C(=O)NCC(O)CO)N=C(c2ccc(OCCCO)cc2)O[C@H]1c1ccccc1CN=[N+]=[N-] (stereo partly specified),3.09 (inactive),0.878,-0.121,-5.33 (inactive),-0.029 (inactive),0.402 (inactive)
COCCOC(=O)N1C(=O)[C@@]2(c3cc(C#CCC(C(=O)OC)C(=O)OC)ccc31)[C@H](c1ccccc1OCCO)N1[C@H](c3ccccc3)[C@H](c3ccccc3)OC(=O)[C@H]1[C@@H]2C(=O)Nc1nc2ccccc2s1,0.83 (inactive),0.862,-1.53,3.51 (inactive),-0.5 (inactive),-0.31 (inactive)
C=C(CCCC)C(=O)CC[C@@H](OC(=O)c1ccccc1-c1ccccc1C(=O)O)c1ccc(CO)o1,0.412 (inactive),0.432,1.61,-5.58 (inactive),0.629 (inactive),0.717 (inactive)
NC(=O)NCC#Cc1ccc2c(c1)[C@]1(C(=O)N2)[C@H](C(=O)NC[C@H](O)c2ccccc2)[C@H]2C(=O)O[C@H](c3ccccc3)[C@H](c3ccccc3)N2[C@@H]1c1ccccc1OCCO,0.635 (inactive),0.799,-1.32,-3.41 (inactive),-0.228 (inactive),-0.374 (inactive)
CCCC[C@@H]1C[C@H]1[C@@H](NC(=O)c1ccco1)c1ccccc1,-0.153 (inactive),-0.041,-1.46,-2.46 (inactive),0.243 (inactive),0.428 (inactive)
CC(C)C(=C=CC[C@H](O)c1ccccc1OCCO)CCO,-0.393 (inactive),0.81,-0.305,-3.12 (inactive),-0.106 (inactive),0.0237 (inactive)
C=CCNC(=O)[C@H]1[C@@H]2C(=O)O[C@@H](c3ccccc3)[C@@H](c3ccccc3)N2[C@@H](c2ccc(O)cc2)[C@]12C(=O)Nc1ccc(C#Cc3ccc(OC)cc3)cc12,0.292 (inactive),0.779,-0.785,-1.91 (inactive),0.0407 (inactive),0.277 (inactive)
O=C1C2C=CC(C(O)CCc3ccccc3)N(Nc3ccccc3)C2C(=O)N1c1ccccc1 (stereo unspecified),0.792 (inactive),0.802,-0.467,-3.23 (inactive),0.684 (inactive),0.448 (inactive)
COCCn1c(C(=O)N2CCCC2)cc2c1C[C@H]1CN(C(=O)c3ccccc3)[C@@](Cc3ccc(OC)cc3)(C(=O)OC)[C@@H]21,0.541 (inactive),0.603,-1.55,-4.97 (inactive),-0.598 (inactive),-0.634 (inactive)
CCOC(=O)C=Cc1cccc(OC)c1O,0.0682 (inactive),0.36,-1.24,-0.697 (inactive),-1.68 (inactive),-1.49 (inactive)
C=C(CCCC)/C(=C/C[C@@H](OC(=O)c1ccncc1)c1ccc(CO)o1)c1cc(C(=O)OC)ccc1OC,0.611 (inactive),0.83,-0.519,-3.68 (inactive),-0.762 (inactive),-1.65 (inactive)
CN(C)CCCC[C@@H]1NC(=O)[C@@H]2C[C@H](C(=O)NCCCCCCN)[C@H](c3ccc(O)cc3)N2C1=O,0.674 (inactive),0.0252,0.0094,-2.65 (inactive),0.136 (inactive),-0.366 (inactive)
CC(c1ccccc1)C(O)C1C=CC2C(=O)N(Cc3ccccc3)C(=O)C2N1n1cnnc1 (stereo unspecified),-0.429 (inactive),0.908,-0.864,-1.93 (inactive),0.106 (inactive),-0.634 (inactive)
O=C(CS)NCCCCCNC(=O)[C@H]1C[C@H]2C(=O)N[C@@H](Cc3ccccc3)C(=O)N2[C@H]1c1cccc(OCCO)c1,0.296 (inactive),0.812,0.0332,-2.76 (inactive),0.0034 (inactive),0.483 (inactive)
CCCC[C@@H]1C[C@H]1[C@@H](NC(=O)c1ccccc1)c1ccc(-c2ccccc2)cc1,0.397 (inactive),-0.0572,-0.0371,-3.63 (inactive),-0.0528 (inactive),0.215 (inactive)
O=C(NCc1ccccc1)[C@@H]1c2ccccc2C(=O)N(Cc2cc(F)cc(C(F)(F)F)c2)[C@H]1c1ccc(CO)cc1,0.818 (inactive),0.941,-0.0341,-2.88 (inactive),-1.07 (inactive),-1.29 (inactive)
CO[C@H]1O[C@H](CO)[C@@H](OC(=O)Nc2cccc(F)c2)[C@H](OC(=O)Nc2ccccc2-c2ccccc2)[C@@H]1OC(=O)Nc1ccccc1-c1ccccc1,1.37 (inactive),0.805,-2.53,-1.83 (inactive),-0.164 (inactive),0.217 (inactive)
COC(=O)C(CC#Cc1ccc2c(c1)[C@]1(C(=O)N2)[C@H](C(=O)N2CCCCCCC2)[C@H]2C(=O)O[C@H](c3ccccc3)[C@H](c3ccccc3)N2[C@@H]1c1ccccc1OCCO)C(=O)OC,8 (inactive),1.04,-2.21,1.03 (inactive),0.0041 (inactive),0.0484 (inactive)
Oc1ccc2cc[n+](Cc3cccc(OC(F)(F)F)c3)cc2c1,0.143 (inactive),0.558,0.233,-3.08 (inactive),-0.208 (inactive),-0.16 (inactive)
